Only some compounds are listed: those with a hit (about 16% of all), similar ones and a draw of the others.
DT40 TDP1 CPT: qHTS for Inhibitors of human tyrosyl-DNA phosphodiesterase 1 (TDP1): qHTS in cells in presence of CPT | chicken DT40 Tdp1-/-;hTDP1 cells + 20 nM CPT, ATP luminescence, 48 h | Potency, µM (top dose mostly 46.2 µM), hits mostly inhibitors | hit rate 12% among 420,000 | AID 686979, 2013; note: nearly all actives have a fitted effect of over 55% in size
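Cell growth measured by CellTiter-Glo luminescence after a minimum 48 h, 37 C compound exposure with 20 nM CPT in Tdp1-knockout DT40 cells stably expressing hTDP1, seeded 400/well; qHTS titration format.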
uPA surface inh: qHTS for Inhibitors of Cell Surface uPA Generation | cell surface uPA generation assay, qHTS | Potency, µM (top dose mostly 38.3 µM), hits mostly inhibitors | hit rate 0.31% among 330,000 | AID 540303, 2011; active = well fitted inhibition curve with a large enough effect; inconclusive = small, poorly fitted or top-dose-only effect; inactive = no such curve, though single readings can be large or run the other way; tested in mouse RAW 264.7 cells; note: nearly all actives have a fitted effect of over 55% in size
TDP1 cell noCPT: qHTS for Inhibitors of human tyrosyl-DNA phosphodiesterase 1 (TDP1): qHTS in cells in absence of CPT; DT40 Tdp1-/- hTDP1 cells, no CPT, ATP luminescence, 48 h; Potency, µM (top dose mostly 46.2 µM), usual class: inhibitors; hit rate 15% among 420,000; AID 686978, 2013; note: nearly all actives have a fitted effect of over 55% in size
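A cellular qHTS used chicken DT40 cells lacking endogenous Tdp1 but carrying stably transfected human TDP1. Compounds were applied without camptothecin, and cell growth kinetics were judged by ATP-dependent luminescence after ≥48 hr.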
TDP1 block: qHTS Assay for Inhibitors of Tyrosyl-DNA Phosphodiesterase (TDP1); Potency, µM (titrated, usually from 130 µM), most hits filed as inhibitors; recombinant TDP1, AlphaScreen DNA substrate cleavage; hit rate 0.28% among 350,000; AID 485290, 2010; note: nearly all actives have a fitted effect of over 40% in size
Target sequence (Q9NUW8 whole entry, looked up): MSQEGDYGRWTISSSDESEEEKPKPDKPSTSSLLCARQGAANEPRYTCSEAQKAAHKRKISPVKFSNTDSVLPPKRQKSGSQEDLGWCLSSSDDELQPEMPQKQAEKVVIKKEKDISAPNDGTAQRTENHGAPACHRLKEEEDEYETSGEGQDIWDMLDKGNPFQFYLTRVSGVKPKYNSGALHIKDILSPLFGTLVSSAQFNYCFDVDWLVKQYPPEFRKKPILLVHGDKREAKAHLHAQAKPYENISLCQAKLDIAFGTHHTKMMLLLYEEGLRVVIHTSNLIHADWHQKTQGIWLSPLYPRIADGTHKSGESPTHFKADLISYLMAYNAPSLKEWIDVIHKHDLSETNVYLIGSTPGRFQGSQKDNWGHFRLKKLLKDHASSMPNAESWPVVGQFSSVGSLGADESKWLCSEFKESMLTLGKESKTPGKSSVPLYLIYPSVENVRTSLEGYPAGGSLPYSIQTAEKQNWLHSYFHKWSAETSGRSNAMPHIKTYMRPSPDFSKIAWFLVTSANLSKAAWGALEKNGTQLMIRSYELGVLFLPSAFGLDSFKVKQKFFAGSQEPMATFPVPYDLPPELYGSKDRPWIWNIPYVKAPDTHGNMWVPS
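E. coli-derived human Tdp1, 1 nM final. Cpd preinc 15 min RT; substrate 15 nM final, 5 min RT; AS bead mix 10 ug/ml final, 10 min RT. Signal loss = tyrosine-FITC cleavage. No-enzyme wells = max signal.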
miR-21 reporter: qHTS Assay for Modulators of miRNAs and/orActivators of miR-21 | 340,000 tested, under 10 active | HeLa miR-21 FLuc reporter, luciferase, 48 h | Potency, µM (top dose mostly 38.3 µM), actives largely listed as activators;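 note: miR-21 action dims this reporter so a rising signal means less miR-21 action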
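HeLa miR-21-FLuc reporter line, endogenous miR-21; 2000 cells/well in DMEM/10% FBS; compound titration up to ~40uM final, 48 h, 37 degree Celsius; luciferase detection reagent, 15 min lysis, CCD luminescence.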
Numbers stand for hits; – = inactive; ? = inconclusive; · = not tested or not shown; [ ] = remark or other dose. Unless noted, calls come from the whole dose curve; as a rule, active = well fitted curve in the direction sought with a large enough effect; inconclusive = small, poorly fitted or top-dose-only effect, or another doubt; inactive = no such curve, though single readings can be large; an effect the other way counts as inactive or inconclusive.

SMILES	DT40 TDP1 CPT	uPA surface inh	TDP1 cell noCPT	TDP1 block	miR-21 reporter
CCOc1cc(/C=N/NC(=O)COc2ccc(C)cc2)ccc1OC(=O)c1cccs1	?	–	?	–	–
Cc1cccc(C(=O)Nc2sc3c(c2C(=O)NC(C)C)CCCC3)c1	?	·	15µM	–[12.3 µM]	–
CCOC(=O)C(C)n1cnc2sc3c(c2c1=O)CCC3 (stereo not given)	–	–	–	–	–
O=C(O)C1Cc2ccccc2CN1C(=O)COc1ccc(Cl)cc1Cl (stereo not given)	–	–	–	–	–
Cc1noc(C)c1C(=O)N1CCC1(C)C(=O)NS(=O)(=O)c1cccc(F)c1 (stereo not given)	–	·	–	·	·
CCCCn1nnnc1C1(C)CCC(=O)N1Cc1ccc(OC)cc1 (stereo not given)	–	·	–	·	·
O=C(Nc1ccccc1)N1CCC(c2nc(-c3ccc(S(=O)(=O)N4CCOCC4)cc3)no2)CC1	4.11µM	·	3.26µM	–	–
CN(C)c1ccc(-c2nnc(SCC3CCCO3)n2C)cc1 (stereo not given)	?	–	?	–	–
Cc1ccc(Sc2cnc3ccccc3n2)cc1	?	–	–	–	–
CCN(CC)S(=O)(=O)c1ccc(C(=O)NCCSc2c(-c3ccc(C)cc3)[nH]c3ccccc23)cc1	5.8µM	·	8.2µM	–	–
CCCCN(CC)CCCNC(=O)c1cc2c(=O)n(CC)c3ccccc3c2s1	?	–	?	·	?
c1ccc(-c2ccncc2)nc1	–	–	–	–	·
COc1ccc(/C=C/C(O)=C2/C(=O)NC3(C)CC2c2ccccc2O3)c(OC)c1OC (stereo not given)	8.2µM	?	7.3µM	–	–
CCOc1ccc(/C=N/NC(=O)c2nnn(-c3nonc3N)c2CN2CCC(C)CC2)cc1	–	–	?	–	–
CCN(CC)S(=O)(=O)c1ccc(/C=C/C(=O)Nc2cccc(F)c2)cc1	21µM	–	21µM	–	–
CN(C)CCn1cnc2c(c1=N)C(c1ccccc1)c1ccc3ccccc3c1O2 (stereo not given)	18.4µM	–	?	·	–
COc1ccc(-c2cc3ccccc3n2CC(O)CNC(CO)(CO)CO)cc1 (stereo not given)	?	·	?	–	–
C=CCn1c(=O)c2c3c(sc2n2c(Nc4ccccc4)nnc12)CCCC3	8.9µM	–	10µM	–	–
CCCn1c(/C=N/Nc2nc3ccccc3[nH]2)nc2ccccc21	?	–	?	–	–
COc1ccc(C(=O)Nc2nc(CC(=O)NCCc3ccccc3)cs2)cc1	?	–	?	–	·
O=C(Nc1ccc2c(c1)CCCN2C(=O)c1cccs1)c1ccc(F)c(F)c1	16µM	·	21µM	–	–
COc1ccc(C)cc1NS(=O)(=O)c1ccc2c(c1)N(C)CCO2	?	–	14.6µM	–	–
CC(C)Cc1nnc(NC(=O)CCS(=O)(=O)c2ccc(Cl)cc2)s1	21µM	–	?	–	–
CCCCC(=O)Nc1ccc(C(=O)N2CCCC(C(=O)OCC)C2)cc1 (stereo not given)	–	·	–	–	–
CC(C)c1ccc(C2c3c(-c4ccccc4O)n[nH]c3C(=O)N2CCc2ccccc2)cc1 (stereo not given)	?	·	12µM	–	?
CCOc1ccc(N(C)S(=O)(=O)c2ccc3[nH]cc(C(=O)NCC(OC)OC)c(=O)c3c2)cc1	?	–	26µM	·	–
S=C(Nc1ccccc1Oc1ccccc1)NC1CCCC1	?	–	18.4µM	–	–
COc1cccc(C(=O)COc2ccc3c(C)cc(=O)oc3c2)c1	3.26µM	?	2.31µM	·	–

Bioassay records from PubChem.
